Potency and outcome data for seven compounds are collected here from PubChem BioAssay (Tox21).

Experiment [1] can be described thus: qHTS assay for small molecule agonists of the p53 signaling pathway (AID 651631; calls by dose curve; further: nearly all actives have a fitted effect of over 15% in size; further: potency means the concentration at half of the fitted maximal effect). Put shortly:
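Quantitative high-throughput format: 4,000 p53RE-bla HCT-116 cells/well, 5 h pre-incubation, 16 h compound exposure at 37 °C, 2 h room-temperature substrate step, fluorescence intensity measured.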

Experiment [2] can be described thus: qHTS assay for small molecules that induce genotoxicity in human embryonic kidney cells expressing luciferase-tagged ATAD5 (AID 651632). Further: nearly all actives have a fitted effect of over 15% in size. The essentials: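 Genotoxicity read-out via ATAD5-luciferase: HEK293T cells, 16 hr compound incubation at 37C, Amplite detection.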
The nature of experiment [3]: qHTS assay for small molecule agonists of the p53 signaling pathway - cell viability (AID 651633; calls by dose curve; further: nearly all actives have a fitted effect of over 30% in size; further: potency means the concentration at half of the fitted maximal effect). The essentials: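 p53RE-bla cells were treated with compound for 16 hours at 37 C. Cytotoxicity was then measured as CellTiter-Glo luminescence after 30 min at room temperature.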
A general note: In qHTS, concentration-response curves come from the screen itself.

Experiment [4] can be described thus: qHTS assay for small molecules that induce genotoxicity in human embryonic kidney cells expressing luciferase-tagged ATAD5 - cell viability (AID 651634; calls by dose curve; further: nearly all actives have a fitted effect of over 25% in size; further: potency means the concentration at half of the fitted maximal effect). The essentials: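 Live-cell protease activity (CellTiter-Fluor, fluorescence) indicates viability. HEK293T cells with luciferase-tagged ATAD5; 15.5 hr compound treatment at 37C.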
The nature of experiment [5]: qHTS assay for small molecule disruptors of the mitochondrial membrane potential - cell viability (AID 720634; calls by dose curve;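 further: human HepG2 liver cancer cells; series mostly up to about 83 µM; nearly all actives have a fitted effect of over 20% in size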). The essentials:
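Human hepatoma HepG2 cells were treated for 1 hr with test chemicals, then given m-MPI dye and CellTiter-Glo. Cell viability reflects luminescence proportional to cellular ATP.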

The nature of experiment [6]: qHTS assay for small molecule disruptors of the mitochondrial membrane potential (AID 720635). Further: potency means the concentration at half of the fitted maximal effect. Put shortly: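 HepG2 cells exposed to compound 1 hr at 37C, then Mito-MPS dye 30 min. Ratio read of aggregate (540/590 nm) versus monomer (490/535 nm) fluorescence.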
Experiment [7] can be described thus: qHTS assay to test for compound auto fluorescence at 590 nm (red) in HepG2 cells (AID 720674). The essentials:
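Fluorescence at 590 nm emission following 540 nm excitation was recorded from HepG2 wells one hour after compound transfer, with DMSO-only wells as vehicle and Rose Bengal sodium equivalency as the scale.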

Experiment [8] is described as follows: qHTS assay to test for compound auto fluorescence at 535 nm (green) in HepG2 cells (AID 720675).
The nature of experiment [9]: qHTS assay to test for compound auto fluorescence at 460 nm (blue) in HEK293 cells (AID 720678). The essentials:
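Triamterene serves as the blue fluorophore standard. Compound signal at 405/460 nm is read in HEK293 wells (2,000 cells, 10% dialyzed FBS) after overnight treatment at 37C.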

Experiment [10] can be described thus: qHTS assay to test for compound auto fluorescence at 590 nm (red) in HEK293 cells (AID 720679). Put shortly: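 We plated HEK293 cells in 10% dialyzed FBS medium, let them adhere for 4-5 hr, then added 23 nL compound. Overnight at 37C and 5% CO2 preceded fluorescence measurement at 540/590nm.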
Experiment [11] is described as follows: qHTS assay to test for compound auto fluorescence at 535 nm (green) in HEK293 cells (AID 720680).
Experiment [12] is described as follows: qHTS assay to test for compound auto fluorescence at 460 nm (blue) in HEK293 cell free culture (AID 720681). Put shortly: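 Compounds were added to cell-free DMEM with 10% FBS and fluorescence read directly. The blue channel used 405 nm excitation and 460 nm emission, with triamterene as the reference fluorophore.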
Experiment [13] in a line: qHTS assay to test for compound auto fluorescence at 535 nm (green) in HEK293 cell free culture (AID 720682). Put shortly: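 Measurement is a direct plate read of green fluorescence (485 nm in, 535 nm out) after compound addition to serum-supplemented DMEM lacking cells, with fluorescein used to express intensities.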
Experiment [14] can be described thus: qHTS assay to test for compound auto fluorescence at 590 nm (red) in HEK293 cell free culture (AID 720683). The essentials:
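Cell-free wells of DMEM with 10% FBS received compound, and intrinsic fluorescence was read at excitation/emission 540/590 nm. Values expressed as equivalence to Rose Bengal sodium.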

A short description of experiment [15]: qHTS assay to test for compound auto fluorescence at 590 nm (red) in HepG2 cell free culture (AID 720684). Put shortly: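 Compounds are added to culture medium (MEM, 10% FBS) lacking cells, then fluorescence is read at excitation 540 nm, emission 590 nm, with Rose Bengal sodium as the equivalency standard.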
Experiment [16] can be described thus: qHTS assay to test for compound auto fluorescence at 460 nm (blue) in HepG2 cell free culture (AID 720685). Put shortly: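 Compound (23 nL) or DMSO pinned into cell-free MEM with 10% FBS; blue fluorescence read at 405/460 nm excitation/emission, expressed as auto-fluorescence equivalency to triamterene.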
Experiment [17] is described as follows: qHTS assay to test for compound auto fluorescence at 535 nm (green) in HepG2 cell free culture (AID 720686).
Experiment [18] can be described thus: qHTS assay to test for compound auto fluorescence at 460 nm (blue) in HepG2 cells (AID 720687). The essentials:
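HepG2 cells in MEM with 10% FBS, attached overnight at 37 C, were exposed to compound or DMSO for 1 hr at 37 C, 5% CO2. Blue fluorescence was read at 405/460 nm, with triamterene as reference fluorophore.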

The target in experiment [19] is Glucocorticoid receptor (Homo sapiens) (UniProt P04150). Put plainly: qHTS assay to identify small molecule agonists of the glucocorticoid receptor (GR) signaling pathway (AID 720691; active means well fitted activation curve with a large enough effect in the signal ratio in the repeat runs, not every such curve was filed as active; the % refers to the signal ratio). The essentials:
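Beta-lactamase reporter activity, read as fluorescence intensity, was measured in GR-bla HeLa cells exposed to compounds for 18 h at 37 C and then loaded with LiveBLAzer B/G FRET substrate for 2 h at room temperature.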

Experiment [20] shares this target. Put plainly: qHTS assay to identify small molecule antagonists of the glucocorticoid receptor (GR) signaling pathway (AID 720692; active means well fitted inhibition curve with a large enough effect in the signal ratio in the repeat runs, not every such curve was filed as active; the % refers to the signal ratio). The essentials:
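Fluorescence from cleaved LiveBLAzer B/G FRET substrate reports GRE-driven beta-lactamase in HeLa cells; compounds are tested against 5 nM dexamethasone (final) over 18 h at 37 C, substrate incubation 2 h at room temperature.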

A number with no mark means an inactive call. Results filed as inconclusive are left out. Activity calls are given as the source filed them. Unless noted, the call rests on the fitted dose curve; in most records, active means well fitted curve in the direction sought with a large enough effect in the repeat runs; inconclusive means weak or mixed curves; inactive means no such curve, though single readings can be large; an effect the other way counts as inactive or inconclusive.

Glucocorticoid receptor (Homo sapiens), sequence (P04150 whole entry, looked up): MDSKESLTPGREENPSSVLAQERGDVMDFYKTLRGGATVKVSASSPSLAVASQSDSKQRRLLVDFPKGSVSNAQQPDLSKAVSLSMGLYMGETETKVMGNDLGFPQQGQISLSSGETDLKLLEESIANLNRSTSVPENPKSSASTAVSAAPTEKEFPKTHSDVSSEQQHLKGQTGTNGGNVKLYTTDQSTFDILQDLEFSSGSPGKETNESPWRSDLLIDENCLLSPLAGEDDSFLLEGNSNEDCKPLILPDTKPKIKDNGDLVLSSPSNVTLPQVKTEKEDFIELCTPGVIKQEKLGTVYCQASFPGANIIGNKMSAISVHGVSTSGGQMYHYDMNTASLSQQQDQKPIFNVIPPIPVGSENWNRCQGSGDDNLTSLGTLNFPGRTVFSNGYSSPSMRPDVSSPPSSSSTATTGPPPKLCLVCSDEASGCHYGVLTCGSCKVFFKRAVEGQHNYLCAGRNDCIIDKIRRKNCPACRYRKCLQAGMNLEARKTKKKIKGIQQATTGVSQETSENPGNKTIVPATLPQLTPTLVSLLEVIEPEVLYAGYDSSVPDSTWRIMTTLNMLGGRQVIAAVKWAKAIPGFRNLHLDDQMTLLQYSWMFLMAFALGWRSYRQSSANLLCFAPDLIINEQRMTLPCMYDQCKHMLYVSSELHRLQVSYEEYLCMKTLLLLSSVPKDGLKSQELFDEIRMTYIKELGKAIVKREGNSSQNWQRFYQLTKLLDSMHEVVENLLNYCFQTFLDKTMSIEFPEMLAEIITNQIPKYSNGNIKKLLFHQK

Turning to `O=Cc1c2ccccc2c(Cl)c2ccccc12`, the Potency result in experiment [1], in experiment [2], in experiment [3], in [4], in experiment [5] and in experiment [9] was “inactive” throughout. Further, the Potency result in experiment [12], in [16], in experiment [18], in experiment [19] and in experiment [20] was “inactive” in each case. Moreover, the Potency in [6] was 8.42 µM (active). Besides, the call in experiment [7], in experiment [8], in experiment [10], in experiment [11], in [13] and in experiment [14] was inactive. Besides, the compound was called inactive in experiment [15] and in experiment [17].

With `CC(C)(C)C(=O)C(=O)O`, the Potency entry in [1], in experiment [2], in experiment [3], in experiment [4], in experiment [5] and in [6] was “inactive” each time. Moreover, the Potency entry in experiment [9], in experiment [12], in experiment [16], in [18], in experiment [19] and in experiment [20] was “inactive” in each case. Further, the result in experiment [7], in [8], in experiment [10], in experiment [11], in [14] and in experiment [15] was inactive.

For the compound `Cc1ccc(OC(=O)c2ccccc2O)cc1`, the Potency entry in [1], in experiment [2], in experiment [3], in [4], in [5] and in experiment [6] was “inactive” throughout. Moreover, the Potency entry in [9], in experiment [12], in [16], in experiment [18] and in experiment [19] was “inactive” in each case. Also, the result in experiment [7], in experiment [8], in experiment [10], in experiment [11], in experiment [13] and in experiment [15] was inactive.

Take `Cc1ccc(CO)cc1`: the Potency result in [1], in experiment [2], in [3], in [4], in experiment [5] and in [6] was “inactive” in each case. The Potency result in [9], in experiment [12], in experiment [16], in experiment [18], in experiment [19] and in [20] was “inactive” in each case. In addition, the outcome in [7], in [8], in [10], in experiment [11], in [13] and in experiment [14] was inactive. Moreover, the result in [15] and in experiment [17] was inactive.

Regarding `COc1cc(Nc2c(C#N)cnc3cc(OCCCN4CCN(C)CC4)c(OC)cc23)c(Cl)cc1Cl`, the Potency is 11.9 µM (active) in experiment [1], 26.6 µM (active) in experiment [3], 29.8 µM (active) in experiment [4] and 0.376 µM (active) in experiment [6]. The Potency entry in [2], in experiment [5], in [9], in [12], in experiment [16] and in experiment [18] was “inactive” throughout. Also, the compound was called inactive in experiment [7], in [8], in [11], in experiment [13], in [14] and in [15].

Regarding `CC(C)Nc1cccnc1N1CCN(C(=O)c2cc3cc(NS(C)(=O)=O)ccc3[nH]2)CC1`, the Potency result in [1], in experiment [2], in experiment [3], in experiment [4], in [5] and in [9] was “inactive” in each case. Besides, the Potency entry in experiment [12], in experiment [16], in experiment [18] and in experiment [19] was “inactive” throughout. The Potency in experiment [6] is 26.6 µM (active). In addition, the outcome in experiment [7], in experiment [8], in [10], in experiment [11], in experiment [14] and in experiment [15] was inactive.

For the compound `CCCCCCCCN`, the Potency result in experiment [1], in experiment [2], in [3], in experiment [4], in experiment [5] and in experiment [6] was “inactive” each time. Besides, the Potency result in [9], in [12], in experiment [16] and in [18] was “inactive” each time. The result in experiment [7], in [8], in experiment [10], in [11], in experiment [13] and in [15] was inactive. The call in experiment [17] was inactive.
